Source: paper PMC7826789 (International Journal of Molecular Sciences, 2021)

What follows are compounds tested on GSK3B.

Row | Structure (SMILES) | Kinases covered
1 | Cc1nnc(-c2ccc3occ(-c4ccc(S(C)=O)cc4)c3c2)[nH]1 (centres unmarked) [TPKI-85] | GSK3B
2 | CCC(NN(C)C)=C1C(=O)Nc2ccc(C(C)=O)cc21 [BI00036838] | GSK3B
3 | COc1cc(C=NNc2ncnc3c2cnn3-c2ccccc2)ccc1O [GW513184X] | GSK3B
4 | O=C(Nc1n[nH]c2nc(-c3ccc(O)cc3)c(Br)cc12)C1CC1 [SB-725317] | GSK3B
5 | COc1ccc(CSc2nnc(-c3ccc4ncsc4c3)o2)cc1C(F)(F)F [TPKI-91] | GSK3B
6 | COc1ccc2c(-c3ccnc(Nc4cccc(OC(F)(F)F)c4)n3)cnn2n1 [GW810372X] | GSK3B

Each compound was assayed on IGF1R.

Row | Structure (SMILES) | Kinases covered
7 | COc1cc(C)c(N(C)C(=O)CN(C)C)cc1Nc1nc(Nc2cccc(F)c2C(N)=O)c2cc[nH]c2n1 [GSK2219385] | IGF1R
8 | COc1cc(N2CCN(C(C)C)CC2)ccc1Nc1nc(Nc2ccc(F)cc2C(=O)NC[C@@H](O)CO)c2cc[nH]c2n1 [GSK1392956A] | IGF1R
9 | CCc1cc(Nc2nccc(-c3c(-c4ccc(OC)c(C(=O)Nc5c(F)cccc5F)c4)nc4ccccn34)n2)c(OC)cc1N1CCC(N2CCN(S(C)(=O)=O)CC2)CC1 [GSK1904529] | IGF1R
10 | CN(C)C/C=C/C(=O)Nc1ccc(C(=O)Nc2cccc(Nc3ncc(Cl)c(-c4c[nH]c5ccccc45)n3)c2)cc1 [THZ1] | IGF1R
11 | CNC(=O)c1c(F)cccc1Nc1nc(Nc2cc3c(cc2OC)CCN3C(=O)CN(C)C)nc2[nH]ccc12 [GSK1838705] | IGF1R
